According to PubChem BioAssay AID652104 (National Center for Advancing Translational Sciences (NCATS), 2013):
The whole screen tested about 410,000 compounds, of which about 7,200 (1.8%) were called active. Entries that show only a call come without a potency. Not shown: some 7% with an inconclusive outcome. The full list was thinned out, with actives kept by preference. Unmarked numbers belong to inactive results. Calls follow the shape of the dose curve; as a rule, active = well fitted activation curve with a large enough effect; inconclusive = small, poorly fitted or top-dose-only effect, or another doubt; inactive = no such curve, though single readings can be large or run the other way.
Potency is read from the fitted curve at half-maximal effect.

Assay: qHTS of TDP-43 Inhibitors; also: nearly all actives have a fitted effect of over 50% in size
Details: TDP-43 expressing yeast growth rescue, BacTiter-Glo, 24 h; series mostly up to 46.1 µM
Method in brief: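 Growth rescue of TDP-43-toxic yeast measured as ATP luminescence (BacTiter-Glo). Cells grown to mid-log in raffinose, induced in galactose at OD600=0.02, exposed to compound 24 hr at 30 deg C.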
In the case of `O=C(CSc1nc2ccccc2o1)N1CCN(c2ccc(Cl)cc2)CC1`, the Potency is reported as “inactive”. For `CS(=O)(=O)N(CC(=O)N1CCN(c2cccc(Cl)c2)CC1)c1ccccc1`, the Potency was “inactive”. In the case of `Cc1cccc(NC(=O)Cn2cc(S(=O)(=O)Cc3ccccc3Cl)c3ccccc32)c1`, the Potency is reported as “inactive”. With `O=C(CSc1oc(-c2ccc(F)cc2)nc1S(=O)(=O)c1ccc(Br)cc1)NC1CCCCC1` the Potency was “inactive”. With `COc1ccc2[nH]c3ccc(OC)cc3c2c1` the Potency was 8.91 µM (active). For `COc1cccc(CNc2nccn(-c3ccc(OC)c(OC)c3)c2=O)c1`, the Potency was “inactive”. With `CCOC(=O)c1ccc(CSc2nnc3cc(C)c4ccccc4n23)cc1` the Potency was 22.4 µM (active). With `O=C(CSc1nnnn1-c1ccc(O)cc1)c1ccc(F)cc1` the Potency was “inactive”. With `CCOc1ccc(OCC)c(Nc2nc3ccccc3n3nnnc23)c1` the Potency was “inactive”. In the case of `COc1ccc2[nH]c3c(C)c4cc[n+](C)cc4c(C)c3c2c1`, the Potency is reported as “inactive”. In the case of `Brc1ccc(Nc2c3c(nc4ncnn24)CCC3)cc1`, the Potency is reported as 12.6 µM (active). With `COc1ccc(N2CCN(C(=O)c3c(C)oc4nc(C)nc(N5CCCC5)c34)CC2)cc1` the Potency was “inactive”. With `CCN1CCN(CCCNC(=O)c2ccc3c(c2)sc2nc(-c4ccc(OC)cc4)cn23)CC1` the Potency was “inactive”. With `O=C1c2ccccc2S(=O)(=O)N1CC(O)Cn1c2ccccc2c2ccccc21` (centres undefined) the Potency was 11.2 µM (active). With `Cc1cccc2nc(-c3ccc(Cl)s3)c(Nc3ccc4c(c3)OCCO4)n12` the Potency was “inactive”. For `COCCNc1nc(-c2ccccc2)nc2c1oc1ccccc12`, the Potency was 12.6 µM (active). With `COc1ccccc1CNC(=O)C(Cc1ccccc1)NS(=O)(=O)c1ccc2c(c1)oc(=O)n2C` (centres undefined) the Potency was “inactive”. For `CCOc1ccc(-c2nonc2NC(=O)c2oc3ccc(CC)cc3c2C)cc1`, the Potency was “inactive”. For `O=C(CO/N=C/c1ccccc1OC(F)F)NC1CCCC1`, the growth rescue (activation) was 26.6% [at 9.22 µM]. In the case of `NC(=O)c1sc2nc3c(c(-c4ccccc4)c2c1N)CCC3`, the Potency is reported as 28.2 µM (active). For `O=C(NCCc1ccccn1)c1ccc(COc2ccccc2)o1`, the Potency was “inactive”. For `CN(c1ccccc1)S(=O)(=O)c1cccc(C(=O)NNC(=O)c2ccncc2)c1`, the Potency was “inactive”. For `COCCCNC(=O)c1c(NC(=O)c2cc(=O)c3cc(C)c(C)cc3o2)sc2c1CCCC2`, the Potency was “inactive”. In the case of `COc1ccccc1NC(=O)c1oc2ccccc2c1NC(=O)C(C)C`, the Potency is reported as “inactive”. In the case of `CCOC(=O)c1ccc(NC(=O)Cn2c(=O)n(-c3ccc(C)cc3)c(=O)c3c2cnn3C)cc1`, the Potency is reported as “inactive”. For `CCOC(=O)C1CCCN(C(=O)Cn2ncc3c(C)n(Cc4ccc(F)cc4)c(C)c3c2=O)C1` (centres undefined), the Potency was “inactive”. In the case of `CCS(=O)(=O)c1ncc(N(Cc2ccc(F)cc2)Cc2ccco2)c(C(=O)Nc2cc(C)ccc2C)n1`, the Potency is reported as “inactive”. In the case of `CCN(CC)C(=O)CSc1ncnc2c1cnn2-c1ccccc1`, the Potency is reported as 15.8 µM (active). In the case of `CCOc1ccc(NC(=O)c2ccc(CSc3nnnn3C)cc2)cc1`, the Potency is reported as “inactive”. For `COc1ccc(C2Sc3ccccc3NC3=C2C(=O)c2ccccc23)c(OC)c1OC` (centres undefined), the Potency was “inactive”. For `CCOc1cccc(CNC(=O)c2ccc(N3CCCC3)c(NC(=O)Nc3ccccc3CC)c2)c1`, the Potency was “inactive”. With `CCCCOc1ccc(NC(=O)CSCC(=O)OCC)cc1` the Potency was 12.6 µM (active). For `COc1cc(CNC(=O)c2cc3n(n2)CCCN(Cc2cccc(F)c2)C3=O)cc(OC)c1OC`, the Potency was “inactive”. In the case of `O=C(NCC(c1ccco1)S(=O)(=O)c1cccs1)c1ccc(F)cc1` (centres undefined), the Potency is reported as “inactive”. With `COc1ccc(OC)c(-c2csc(-c3c(N)c(C(=O)c4ccccc4)n4ccccc34)n2)c1` the Potency was “inactive”. In the case of `COc1ccccc1CNC(=O)NCc1noc2ccc(C)cc12`, the Potency is reported as “inactive”. With `COc1ccccc1-c1cc(C(F)(F)F)nc(S(=O)(=O)CCCC(=O)Nc2cc(C)ccc2O)n1` the Potency was “inactive”. For `Cc1ccc2c(=O)cc(C(=O)Nc3sc4c(c3C(=O)NCc3cccnc3)CCCC4)oc2c1`, the Potency was “inactive”. In the case of `O=C(CNC(=O)OCc1ccccc1)Oc1cc2oc(=O)cc(-c3ccccc3)c2cc1Cl`, the Potency is reported as 7.08 µM (active). In the case of `CC(NC(=O)COc1ccccc1)C(=O)NC1=NCCS1` (centres undefined), the Potency is reported as “inactive”. In the case of `O=C1C=C(c2ccnc3cc(Cl)ccc23)C[C@@H](c2ccc3c(c2)OCO3)C1`, the Potency is reported as 22.4 µM (active). In the case of `Cc1ccc(CNC(=O)CCC(=O)N2Cc3ccccc3Oc3ncccc32)cc1`, the growth rescue (activation) is reported as 14.9% [at 9.22 µM]. With `COc1ccc(N2CCN(S(=O)(=O)CCNC(=O)C34CC5CC(CC(C5)C3)C4)CC2)cc1` the Potency was 20 µM (active). For `COc1ccc(CCNC(=O)c2ccc(-n3c(C)cc4c3CCCC4)cc2)cc1OC`, the Potency was “inactive”. With `COc1ccc(CCNc2nc(-c3ccc(Cl)cc3)cc(C(F)(F)F)n2)cc1OC` the Potency was “inactive”. For `CCOc1ccc(C(=O)/C=C/c2cn(CC(O)CN3CCCCCC3)c3ccccc23)cc1` (centres undefined), the Potency was “inactive”. With `COc1cccc(C(=O)c2sc3nc(-c4ccccc4)cc(C(F)(F)F)c3c2N)c1` the Potency was “inactive”. With `Cc1ccccc1NC(=O)Cn1c(=O)n(CCCCC(=O)NCc2ccccc2Cl)c(=O)c2ccccc21` the Potency was “inactive”. In the case of `Cc1ccc(C(=O)Nc2nnc(C3=COCCO3)o2)cc1C`, the Potency is reported as “inactive”.
